Measurements taken from the supplement of paper PMC6555819.

Legend:
Test in all cases: PBM binding z-score (relative to random genomic background probes); higher = stronger binding; sequences stand for … in GC…GCGATTGACAGCGTAGAATGAAGG
[1] = tested on: RARb homodimer (NR concentration 270 nM)
Outline: (§1)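 Binding z-scores take random background probes as their reference. They come from custom Agilent 4×180K protein-binding microarrays incubated 1 h with ligand-free nuclear receptor dimers, with antibodies against each partner (one per run) detecting binding. Scanned fluorescence was regression-normalized.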

[2] = tested on: RARg:RXRa (NR concentration 270 nM, RXRa partner concentration 90 nM)
Outline: as §1

[3] = tested on: RARg homodimer (NR concentration 270 nM)
Outline: as §1

[4] = tested on: RXRa DBDmut IVT, anti-RXR (DBD mutation: RXRa K156A/R161A, NR concentration 90 nM)
Outline: as §1

[5] = tested on: RXRa homodimer (NR concentration 180 nM)
Outline: as §1

[6] = tested on: THRa:RXRa (NR concentration 90 nM, RXRa partner concentration 90 nM)
Outline: as §1

[7] = tested on: THRa homodimer (NR concentration 90 nM)
Outline: as §1

[8] = tested on: VDR homodimer (NR concentration 270 nM)
Outline: as §1

Sequence | PBM binding z-score [1] | PBM binding z-score [2] | PBM binding z-score [3] | PBM binding z-score [4] | PBM binding z-score [5] | PBM binding z-score [6] | PBM binding z-score [7] | PBM binding z-score [8]
CCTGACAGGTGAAAGGTAACTCAGTCTGGTACGC | 0.705 | 1.41 | 0.684 | -0.145 | 1.95 | 0.905 | -0.332 | -0.107
CAAACTAGGTCACCGGAAGGTCAACGTCCGCATG | 5.99 | 8.58 | 8.16 | 2.07 | 7.28 | 4.63 | 3.19 | 2.78
AATACAGGGTCACAAGGCCAGAGTAGGTACGAAT | 3.8 | 6.03 | 5.53 | 3.06 | 6.78 | 3.86 | 1.78 | 2.64
CCAGACAGGTGAAAAGGTAACTCAGCCTCGATTA | 1.49 | 1.96 | 0.973 | 0.272 | 1.52 | 0.971 | 0.514 | -0.0428
GCTAGCACGCCATTTGGGTCACTCAATGACGGGC | 1.32 | 0.76 | 0.779 | -0.343 | 0.832 | 1.5 | 0.413 | -0.357
TAGCCTAGGTCACTGGGCCAGTATAGTACGCATC | 3.06 | 3.92 | 4.68 | 0.296 | 2.8 | 2.92 | 0.878 | 0.192
CCTACTGGGCCATCAGATCATTGATATCAACGTT | -0.087 | 0.0829 | 0.48 | 0.0432 | -0.148 | -0.114 | -0.322 | 0.0449
ACTTACGGATCAACGAGGTTATAGCACGCGTATA | 0.98 | 0.642 | 0.684 | 0.778 | 1.46 | 1.83 | 0.943 | 1.39
TCTGCTAGGTCAACGATTGTCAGCTAATCTGCTA | 3.06 | 3.75 | 4.64 | 1.16 | 2.41 | 2.77 | 0.845 | -0.274
TATCCAGGGTCAAAGGCCAGAGTACGAATGTCGA | 3.6 | 5.88 | 5.26 | 2.94 | 7.51 | 3.75 | 1.3 | 3.46
AGAATGAGGTTATATGTAGATCAGGGAAGAAAGT | 1.34 | 1.69 | 1.09 | 1.74 | 2.1 | 2.44 | 1.22 | 1.24
ATCTCTAGGTAAAGTTCACTGAAAGATCGATAGA | 3.34 | 3.14 | 3.42 | 2.2 | 2.82 | 1.95 | 0.46 | 3.79
AGAACGAGGGCACGCTGCGTTGATAGCAGAGTAG | 1.06 | 1.55 | 2.21 | 1.81 | 1.3 | 1.71 | -0.00562 | 0.888
GGAACGAGGGGAAAGTTGATAGCATCTGTCGACG | 0.0344 | 0.0991 | 0.188 | 0.287 | 0.258 | 0.0347 | -0.259 | -0.402
CGAACTAGGACATTGACAGGACAGTGAATAGTAA | 0.469 | 0.496 | 0.642 | 0.451 | -0.322 | 0.858 | 0.623 | 0.546
AGAACTAGGGCAATGAGTTGATAGCACGGGTGGC | 0.411 | 0.47 | 0.889 | 0.324 | 0.422 | 0.157 | -0.177 | 1.02
AGTCAAGGTTCATCTAGGTAACGTAAGATATGCT | 2.09 | 3.09 | 2.93 | 4.77 | 3.54 | 3 | 0.474 | 5.03
CCTATTAGTTGACCATAAGGGCCACCGAAGCTCG | 1.51 | 0.432 | 0.644 | 0.143 | 0.414 | 0.438 | 0.222 | 0.354
CCTAGCAGGCCAATCTGGGTCATTCAAGGCTTGA | 2.03 | 0.777 | 0.991 | 0.224 | 0.619 | 3.73 | 0.0402 | 0.585

Sequence | PBM binding z-score [1] | PBM binding z-score [2] | PBM binding z-score [3] | PBM binding z-score [4] | PBM binding z-score [5] | PBM binding z-score [6] | PBM binding z-score [7] | PBM binding z-score [8]
CCGACTGGGGCACAAAGGTTACCATACCATCCGG | 2.64 | 2.34 | 1.92 | -0.678 | 2.52 | 1.51 | 0.0239 | 0.375
GCAGACAGGTTAAACGCAGGTAACTCAGGGTGGC | 0.331 | 1.81 | 0.406 | -0.0571 | 1.54 | 2.06 | -0.519 | -0.623
ATATGTAGTTTACATCCGGGTCATTCAGGCTATG | 2.34 | 1.83 | 1.44 | 1.58 | 2.1 | 3.2 | 2.74 | 2.82
TGAATGACGTTATAAGATCAGGGAACGTTGCAAA | -0.513 | 0.43 | 0.292 | -0.941 | 0.24 | -0.021 | -0.323 | -0.203
GTACCAAGGTGAATAGGTCGTGGATGAGTAGGCG | 2.29 | 3.12 | 1.51 | -0.652 | 2.44 | 1.91 | 0.648 | -0.0897
GCTTGTAGATTAAGGTTAAGAAAGACTAAGCTAA | 0.241 | 0.49 | 0.267 | 0.113 | 0.645 | 2.08 | 0.778 | -0.232
CCTCGGAGGACAACAGGAGATCAGAGCTGCCAGA | 0.118 | 0.145 | 0.783 | 0.248 | -0.305 | 0.396 | -0.247 | -0.168
TCTTGTAGACCAATAGAGGTTAAGAAAGTGCGCT | 1.42 | 0.922 | 0.638 | 0.754 | 1.37 | 1.66 | -0.31 | 0.345
TGAATGAGGTTATGAGATCAGGGAACGTTGCAAA | 0.266 | 1.6 | 1.13 | 0.145 | 2.19 | 1.95 | 0.132 | 0.305
CGAACTAGGTCAAGGACAGGGAATCTCCGCACGC | 3.19 | 4.09 | 5.13 | 1.35 | 2.84 | 3.13 | 2.25 | 0.294
TTACCAAGGTGAAAGGTCGTCGATGCACGCCTTG | 2.78 | 4.43 | 2.22 | 0.201 | 6.2 | 3.55 | 0.956 | 0.709
CCGACTGGGGGAGAAAGGTTACCATACCATCCGG | 2.12 | 2.37 | 1.74 | -0.115 | 2.39 | 1.84 | 0.416 | 0.562
CCAGACGGGTGAGAAGGTAACTCAGCCTCGATTA | -0.188 | 0.0516 | 0.0574 | -0.845 | 0.0255 | -0.158 | -0.508 | -0.29
GATACAGGGTCAAGACCAGAGTACGCGTATTGAT | 3.07 | 4.94 | 4.7 | 2.23 | 5.54 | 3.33 | 0.503 | 2.14
TCTTGTAGATCAACAGGAGGTAAAGAAAGATCGA | -0.473 | 0.0301 | -0.00391 | 0.122 | 0.423 | 0.237 | -0.482 | -0.385
CTTCGGAGGACAACAGGAGGTCAGAGCTGCCAGA | 3.55 | 3.73 | 3.57 | 0.619 | 2.19 | 2.97 | 1.1 | 1.45
TTACCAAGGTGAAGGTCCTTGATCCCTCTGTAGA | 1.32 | 0.466 | 0.274 | -0.201 | 0.918 | 1.95 | 0.841 | -0.203
TCTCGGAGTACACGAAGGTCAGAGCTTTCCAGAG | 3.09 | 2.44 | 2.29 | 1.01 | 1.77 | 1.58 | -0.377 | 2.03
CTCGCAAGGTCGTGCTCAGGTGAGTATACCAAAC | 1.7 | 3.26 | 2.14 | 2.15 | 2.52 | 3.63 | 1.6 | 1.22

Sequence | PBM binding z-score [1] | PBM binding z-score [2] | PBM binding z-score [3] | PBM binding z-score [4] | PBM binding z-score [5] | PBM binding z-score [6] | PBM binding z-score [7] | PBM binding z-score [8]
TGATATAGGTAAAGGTGAAAGTCGAACGATATGA | 1.61 | 1.55 | 1.43 | -0.501 | 2.09 | 1.57 | -0.161 | -0.09
CCGAGGAGGTTATGGGGCATTCAGGCAACGGTGA | 1.31 | 1.42 | 0.885 | 0.0755 | 1.95 | 1.25 | 0.438 | 0.25
CGCGAAAGGTCGTGCTCAGGTGAGTATACCAAAC | 3.1 | 5.55 | 4.27 | 2.19 | 5.98 | 4.17 | 1.26 | 1.18
TCTTGTAGATCAAAAGGAGGTTAAGAAAGATCGA | 0.201 | 0.79 | 0.0979 | 0.622 | 1.17 | 1.09 | -0.613 | 0.16
GCTACTAGTTGAAAGGGCAACCGAATGATTCTCG | 2.01 | 1.33 | 1.35 | 0.375 | 1.33 | 0.651 | -0.134 | 0.214
GCTATTAGTTGAAAGGGCAATCGAATGATTCTCG | 1.55 | 0.91 | 0.806 | 0.718 | 1.12 | 0.487 | -0.359 | 0.123
ATAGAAAGGTCGAGGTGAGTATAGAGAAAGGGAA | 2.6 | 4.22 | 4.22 | 0.887 | 4.17 | 2.93 | 0.985 | 0.537
GGAACGAGGGCATTCGAGTTGATAGCGTGGCGAT | 0.509 | 0.892 | 1.16 | 3 | 0.583 | 3.13 | -0.46 | 3.6
GCTCGGAGGACAAGGTCAGAGATTTGTCCGTAGA | 2.83 | 2.84 | 3.13 | 0.212 | 2.23 | 2.82 | 1.51 | 0.17
TCTGCTAGGTCAGTTGGTCAGCCAACGAGCTGCC | 2.3 | 2.84 | 3.3 | 0.162 | 0.782 | 1.06 | -0.436 | -0.81
GCTGTTAGGTCAGGTTGGTCAGCTAACGGGTACG | 3.34 | 3.03 | 4.11 | 0.92 | 1.42 | 2.84 | 1.69 | 0.688
AGTCAAAGTTCATGACGAGGTAACGTAAAGCACG | 3.83 | 6.13 | 5.76 | 4.29 | 4.9 | 4.23 | 1.02 | 4.11
CGTCCTAGGTCAAAGGTCAGTGAAGAGATGACGG | 4.99 | 7.97 | 7.18 | 2.25 | 9.16 | 4.54 | 1.39 | 1.24
ATCGAAAGGTAGAGGTGAGTATAGAGAAAGGGAA | 1.19 | 0.75 | 1.07 | -0.488 | 0.652 | 0.94 | 0.25 | 0.0183
TCTTGTAGATCAGAAGGTTAAGAAAGCTGGCCAA | 1.17 | 0.818 | 0.198 | 0.89 | 1.31 | 0.538 | -0.485 | -0.118
ATATGTAGGTTAGCCGGGGTCATTCAGACTAGGC | 4.07 | 4.69 | 3.57 | 2.39 | 6.32 | 5.21 | 2.99 | 5.54
CGTCCAAGGTCATAGAAGGTCAGTGAAGACAGAT | 5.56 | 6.7 | 7.06 | 4.03 | 6.78 | 5.07 | 2.62 | 4
TGTCAAAATTCAAAGGTAACGTAAGTATCCACAC | 0.464 | 0.501 | 0.807 | -0.417 | 0.772 | 1.16 | -0.046 | 0.102
